# Laboratory results reported in PubChem BioAssay AID1159580 (chemical genetic matrix, 2015).
# The campaign covered roughly 5,500 compounds. About 2,000 (36%) were called active. About 18% were inconclusive and are not listed. The list shows a part of the results. Values without a mark were called inactive. Rule as the data show it: active = normalized growth mostly below about 0.91 (no sharp cut-off); inconclusive = no clear call, values can overlap the other calls; inactive = mostly above about 0.92.
# Test: chemical genetic growth profiling, strain panel (AID 1159580);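 also: tested at 20 µM; growth read once vehicle control cultures reached saturation at 30 °C; 1 = growth at the plate median or of vehicle wells; lower values mean less growth of the strain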
# Conditions: S. cerevisiae deletion strains, growth OD
smiles,measurement,setting,value
CC(C)c1ccc(NC(=S)NC(=O)c2ccccc2)cc1,normalized growth,"locus YAR019C, strain CDC15, active compounds read low",0.964
same,normalized growth,"locus YBL105C, strain PKC1, active compounds read low",0.952
same,normalized growth,"locus YBR135W, strain CKS1, active compounds read low",0.957
same,normalized growth,"locus YBR136W, strain MEC1, active compounds read low",0.963
same,normalized growth,"locus YBR160W, strain CDC28, active compounds read low",0.961
same,normalized growth,"locus YDL017W, strain CDC7, active compounds read low",0.96
same,normalized growth,"locus YDL028C, strain MPS1, active compounds read low",0.953
same,normalized growth,"locus YDL101C, strain DUN1, active compounds read low",0.96
same,normalized growth,"locus YDL108W, strain KIN28, active compounds read low",0.971
same,normalized growth,"locus YDL132W, strain cdc53, active compounds read low",0.953
same,normalized growth,"locus YDL214C, strain PRR2, active compounds read low",0.939
same,normalized growth,"locus YDR052C, strain DBF4, active compounds read low",0.962
same,normalized growth,"locus YDR054C, strain cdc34, active compounds read low",0.94
same,normalized growth,"locus YDR226W, strain ADK1, active compounds read low",0.955
same,normalized growth,"locus YDR477W, strain SNF1, active compounds read low",0.923
same,normalized growth,"locus YER123W, strain YCK3, active compounds read low",0.959
same,normalized growth,"locus YER133W, strain GLC7, active compounds read low",0.938
same,normalized growth,"locus YFL009W, strain cdc4, active compounds read low",0.952
same,normalized growth,"locus YFL029C, strain CAK1, active compounds read low",0.953
same,normalized growth,"locus YFR003C, strain YPI1, active compounds read low",0.961
same,normalized growth,"locus YFR019W, strain FAB1, active compounds read low",0.999
same,normalized growth,"locus YFR028C, strain CDC14, active compounds read low",0.958
same,normalized growth,"locus YGR040W, strain KSS1, active compounds read low",0.918
same,normalized growth,"locus YGR052W, strain FMP48, active compounds read low",1.03
same,normalized growth,"locus YGR092W, strain DBF2, active compounds read low",0.851
same,normalized growth,"locus YHR030C, strain SLT2, active compounds read low",0.797 (active)
same,normalized growth,"locus YHR079C, strain IRE1, active compounds read low",0.882
same,normalized growth,"locus YHR082C, strain KSP1, active compounds read low",0.974
same,normalized growth,"locus YHR205W, strain SCH9, active compounds read low",0.904
same,normalized growth,"locus YIL147C, strain SLN1, active compounds read low",0.963
same,normalized growth,"locus YJL095W, strain BCK1, active compounds read low",0.883
same,normalized growth,"locus YJL128C, strain PBS2, active compounds read low",0.94
same,normalized growth,"locus YJL157C, strain FAR1, active compounds read low",0.923
same,normalized growth,"locus YJR016C, strain ILV3, active compounds read low",0.958
same,normalized growth,"locus YJR066W, strain TOR1 (second series), active compounds read low",0.906
same,normalized growth,"locus YJR066W, strain TOR1, active compounds read low",0.891
same,normalized growth,"locus YKL048C, strain ELM1, active compounds read low",0.968
same,normalized growth,"locus YKL067W, strain YNK1, active compounds read low",0.953
same,normalized growth,"locus YKL101W, strain HSL1, active compounds read low",0.957
same,normalized growth,"locus YKL193C, strain SDS22, active compounds read low",0.954
same,normalized growth,"locus YKL203C, strain TOR2, active compounds read low",0.96
same,normalized growth,"locus YLR113W, strain HOG1, active compounds read low",0.919
same,normalized growth,"locus YLR133W, strain CKI1, active compounds read low",0.941
same,normalized growth,"locus YLR403W, strain SFP1, active compounds read low",0.879
same,normalized growth,"locus YML070W, strain DAK1, active compounds read low",0.97
same,normalized growth,"locus YMR001C, strain CDC5, active compounds read low",0.951
same,normalized growth,"locus YMR205C, strain PFK2 (second series), active compounds read low",0.956
same,normalized growth,"locus YMR277W, strain FCP1, active compounds read low",0.962
same,normalized growth,"locus YNL006W, strain LST8, active compounds read low",0.966
same,normalized growth,"locus YNL020C, strain ARK1, active compounds read low",0.926
same,normalized growth,"locus YNL161W, strain CBK1, active compounds read low",0.959
same,normalized growth,"locus YNL183C, strain NPR1, active compounds read low",0.957
same,normalized growth,"locus YNL207W, strain RIO2, active compounds read low",0.953
same,normalized growth,"locus YNL222W, strain SSU72, active compounds read low",0.959
same,normalized growth,"locus YNL307C, strain MCK1 (second series), active compounds read low",0.91
same,normalized growth,"locus YOL078W, strain AVO1, active compounds read low",0.956
same,normalized growth,"locus YOL136C, strain PFK27, active compounds read low",0.959
same,normalized growth,"locus YOR061W, strain CKA2, active compounds read low",0.904
same,normalized growth,"locus YOR119C, strain RIO1, active compounds read low",0.921
same,normalized growth,"locus YOR231W, strain MKK1, active compounds read low",0.911
same,normalized growth,"locus YOR329C, strain SCD5, active compounds read low",0.956
same,normalized growth,"locus YPL031C, strain PHO85, active compounds read low",0.898
same,normalized growth,"locus YPL153C, strain RAD53, active compounds read low",0.921
same,normalized growth,"locus YPL204W, strain HRR25, active compounds read low",0.933
same,normalized growth,"locus YPL209C, strain IPL1, active compounds read low",0.954
same,normalized growth,"locus YPL256C, strain CLN2, active compounds read low",0.92
same,normalized growth,"locus YPR025C, strain CCL1, active compounds read low",0.955
same,normalized growth,"locus YPR106W, strain ISR1, active compounds read low",0.958
same,normalized growth,"locus YPR111W, strain DBF20, active compounds read low",0.964
same,normalized growth,"strain NNK1, active compounds read low",0.967
same,normalized growth,"strain TSCII, active compounds read low",0.947
